{
  "source": "PubChem BioAssay AID504329",
  "about": "(Southern Research Specialized Biocontainment Screening …, 2011)",
  "note": "About 1,000 (0.29%) of roughly 340,000 compounds were called active. Not all results are given here. Measured potencies and affinities stand elsewhere. Values without a mark were called inactive. Rule as the data show it: inconclusive = inhibition above about 27% without an active follow-up result; inactive = below that.",
  "data": [
    {"experiment": "H1N1 influenza NS1A inhibitors, functional cell based assay (AID 504329)", "settings": "percent inhibition, at 12.5 µM, stronger effect = higher value", "units": {"inhibition": "%"}, "values": [
      {"smiles": "C/C(CC(=O)NC1CCCCCC1)=N\\NC(=O)c1cnccn1", "inhibition": 2.22},
      {"smiles": "C/C(=N\\NC(=S)NC1CCCCC1)c1ccccc1", "inhibition": 11.5},
      {"smiles": "C/C(=N\\NC(=S)NC1CCCCC1)c1cccs1", "inhibition": 7.94},
      {"smiles": "CC(=O)c1nccs1", "inhibition": -23},
      {"smiles": "C/C(=N/NC(=O)c1cnccn1)c1ccncc1", "inhibition": 2.49},
      {"smiles": "S=C(NC1CCCC1)N1CCN(c2ccccn2)CC1", "inhibition": -9.04},
      {"smiles": "CCNC(=S)N1CCN(c2ccccn2)CC1", "inhibition": -6.5},
      {"smiles": "C/C(=N\\NC(=O)C1CC1)c1cccnc1", "inhibition": -3.09},
      {"smiles": "COc1cc(SC)ccc1C(=O)Nc1ccc2c(c1)CCN2S(C)(=O)=O", "inhibition": 0.73},
      {"smiles": "CC(=O)Nc1cc(C(=O)OCC(=O)c2ccc(C)cc2)ccc1C", "inhibition": 2.61},
      {"smiles": "CCOc1ccc(-c2nc(S(=O)(=O)c3ccccc3)c(N3CCOCC3)o2)cc1", "inhibition": 6.87},
      {"smiles": "CNC(=O)c1c(NC(=O)C2=COCCO2)sc2c1CCC(C)C2", "note": "(stereo not drawn)", "inhibition": -0.48},
      {"smiles": "COc1ccc(CCN(Cc2ccccn2)C(=S)Nc2ccccc2F)cc1OC", "inhibition": 2.66},
      {"smiles": "Cc1cccc(N2CCN(C(=O)CCn3c(=O)[nH]c4ccsc4c3=O)CC2C)c1", "note": "(stereo not drawn)", "inhibition": 14.2},
      {"smiles": "CC(C)[C@H](NC(=O)OCc1ccccc1)C(=O)OCC(=O)Nc1ccc(N2CCOCC2)cc1", "inhibition": -2.26},
      {"smiles": "O=C(CSc1ncccn1)Nc1ccccc1", "inhibition": -12.3},
      {"smiles": "O=C(CSc1nnc(-c2ccccn2)o1)Nc1ccccc1", "inhibition": -0.31},
      {"smiles": "O=C(CSc1ccc(C(F)(F)F)cn1)Nc1ccccc1", "inhibition": -2.05},
      {"smiles": "O=C(CSc1ccccn1)Nc1ccc(NC(=O)CSc2ccccn2)cc1", "inhibition": 3.94},
      {"smiles": "O=C(N/N=C/C1CC2CCC1C2)c1ccc2c(c1)OCO2", "note": "(stereo not drawn)", "inhibition": 4.78},
      {"smiles": "Cc1ccccc1C(=O)c1cccn1CC(=O)NCCCc1ccccc1", "inhibition": -0.87},
      {"smiles": "CCOC(=O)c1c(C)[nH]c(C(=O)OCc2ccc(F)cc2)c1C", "inhibition": -5.78},
      {"smiles": "CCOc1ccc(C2NC(=O)NC(C)=C2C(=O)OCc2ccccc2)cc1", "note": "(stereo not drawn)", "inhibition": -2.43},
      {"smiles": "CCOC(=O)C1=C(COc2ccccc2)NC(=O)NC1c1ccc(Cl)cc1", "note": "(stereo not drawn)", "inhibition": 3.45},
      {"smiles": "CCOC(=O)C1=C(c2ccccc2)NC(=O)NC1c1ccc(OCC#N)c(OC)c1", "note": "(stereo not drawn)", "inhibition": 1.47},
      {"smiles": "CCOC(=O)C1=C(c2ccccc2)NC(=O)NC1c1ccc(OC)c(OC)c1", "note": "(stereo not drawn)", "inhibition": -15.2},
      {"smiles": "CCOC(=O)[C@@H]1[C@H]2COc3cc(OC)ccc3[C@@H]2N2C(=O)N(c3cccc(C)c3)C(=O)[C@]12C", "inhibition": 2.49},
      {"smiles": "COc1ccc(C2=CC(c3ccc(OC)c(OC)c3)c3c(c4ccccc4oc3=O)O2)cc1OC", "note": "(stereo not drawn)", "inhibition": 26.9},
      {"smiles": "Cc1ccc(NC2(C(N)=O)CCCC2)cc1", "inhibition": -3.06},
      {"smiles": "CCC1=C(C)C(N2CCOCC2)=NP(N2CCOCC2)(N2CCOCC2)=N1", "inhibition": 3.31},
      {"smiles": "CCC(Sc1nc(C)cc(=O)[nH]1)C(=O)Nc1sc2c(c1C#N)CCCC2", "note": "(stereo not drawn)", "inhibition": -5.51},
      {"smiles": "Cc1cc(C(=O)NC2CCCCCCC2)ccc1[N+](=O)[O-]", "inhibition": -15.4},
      {"smiles": "N#Cc1cc(NC2CCCC2)c([N+](=O)[O-])cc1C#N", "inhibition": 12.5},
      {"smiles": "Cc1cc([N+](=O)[O-])c(NCCCCCCO)c([N+](=O)[O-])c1", "inhibition": 11},
      {"smiles": "CCCCCCNc1c([N+](=O)[O-])cc(C)cc1[N+](=O)[O-]", "inhibition": 28.9},
      {"smiles": "CCCn1c2ccccc2c2cnn(CC(=O)NCCCOC)c(=O)c21", "inhibition": 0.78},
      {"smiles": "CCN(CC(=O)Nc1c(F)cccc1F)C(=O)CNC(=O)c1ccco1", "inhibition": -4.3},
      {"smiles": "CN1c2ccccc2N(C)C1(C)c1ccccc1", "inhibition": 14.4},
      {"smiles": "CN1c2cccc3cccc(c23)N(C)C1(C)C", "inhibition": 20.9},
      {"smiles": "CC(C(c1ccc2c(c1)OCO2)c1c(N)n(C)c(=O)n(C)c1=O)[N+](=O)[O-]", "note": "(stereo not drawn)", "inhibition": -16.4},
      {"smiles": "COc1ccc(NC(=O)CSc2nnc3ccc(-c4cccnc4)nn23)cc1OC", "inhibition": -19.3},
      {"smiles": "COC(=O)c1ccc(C(=O)NC(=S)Nc2ccc3nc(SC)sc3c2)cc1", "inhibition": -0.55},
      {"smiles": "NS(=O)(=O)c1cccc(NC(=O)COC(=O)COc2ccc3ccccc3c2)c1", "inhibition": -0.29},
      {"smiles": "O=C(N/N=C/c1cccs1)c1ccc2c(c1)OCO2", "inhibition": 8.44},
      {"smiles": "Nc1n[nH]c(N)c1N=Nc1cccc(F)c1", "inhibition": 1.03},
      {"smiles": "CC(=O)c1ccc(N=Nc2ccc(N(C)C)cc2)cc1", "inhibition": 13},
      {"smiles": "CN(C)c1ccc2c(c1)OC(N)=C(C#N)C2c1cccc(F)c1", "note": "(stereo not drawn)", "inhibition": -65.2},
      {"smiles": "CN(C)c1ccc(N=Nc2ccc(C(=O)O)cc2)cc1", "inhibition": -2.64},
      {"smiles": "Cc1c(Cl)c(C(F)(F)F)nn1CC(=O)NN", "inhibition": 3.69},
      {"smiles": "O=C(NCc1ccccn1)/C(=C/c1ccco1)NC(=O)c1ccccc1", "inhibition": 1.38},
      {"smiles": "CCOC(=O)N1CCN(C(=O)c2sc3nc(-c4ccc(F)cc4)cn3c2C)CC1", "inhibition": -1.44},
      {"smiles": "O=C(Cc1ccccc1)Nn1c(-c2ccccc2F)nc2ccccc2c1=O", "inhibition": -1.28},
      {"smiles": "CC1(O)CC2CC1C(C(=O)O)C2C(=O)O", "note": "(stereo not drawn)", "inhibition": -2.28},
      {"smiles": "CCn1cc([N+](=O)[O-])c(C(=O)N2CCCc3ccccc32)n1", "inhibition": 4.06},
      {"smiles": "COc1ccc(F)cc1S(=O)(=O)n1cnc2ccccc21", "inhibition": 2.94},
      {"smiles": "CCOc1ccc(OCCCC(=O)O)cc1", "inhibition": -12.4},
      {"smiles": "CN1CCN(c2ccc(NC(=O)c3ccc(-c4ccc(Cl)cc4)o3)cc2)CC1", "inhibition": 6.66},
      {"smiles": "COC(=O)c1ccc(N2CCN(C)CC2)c(NC(=O)c2ccc(-c3ccc(Cl)cc3)o2)c1", "inhibition": -4.26},
      {"smiles": "N#C/C(=C\\c1ccc(OCc2ccccc2)cc1)C(N)=O", "inhibition": 4.02},
      {"smiles": "CCn1c(=O)n(CC)c2cc(N3CCCC3)c(NC(=O)c3cc(Cl)ccc3OC)cc21", "inhibition": 12.7},
      {"smiles": "CN1CCN(/N=C/c2cccc(Cl)c2Cl)CC1", "inhibition": 3.86},
      {"smiles": "CN1CCN(/N=C/c2ccc(-c3ccccc3)cc2)CC1", "inhibition": 10.8},
      {"smiles": "Cc1ccc(C)c(OCCSc2nnc(C)c(=O)[nH]2)c1", "inhibition": -14.8}
    ]}
  ]
}
